According to the supplement of paper PMC12350171:
Structures can show the parent of a compound that is named as a salt.

Assays:
Experiment in all cases: growth AUC normalised to DMSO control (median) (fraction of control); higher = less growth inhibition, active = hit call of the paper
Conditions in all cases: 20 µM;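 active = normalised median growth AUC below 0.1 of DMSO control; inactive = AUC 0.1 or higher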
[1] = test system: P. vulgatus RND KO
Method in brief: (§1)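 Each strain went through two overnight passages under anaerobic conditions before growth in mGAM in 96-well plates, starting at OD578 0.01, with each compound from the approved-drug library at 20 μM and 1% DMSO. Inside an anaerobic incubator, OD578 was recorded every hour for 24 h. Growth curves were cut off at entry into stationary phase, and the area under the curve was calculated by the trapezoidal rule and normalised to vehicle wells on the same plate. Reported values are medians of three biological replicates.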

[2] = test system: P. vulgatus WT
Method in brief: as §1

[3] = test system: S. enterica typhimurium WT
Method in brief: as §1

[4] = test system: S. enterica typhimurium tolC KO
Method in brief: as §1

Measured: growth AUC normalised to DMSO control
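Also: active when median AUC fell below 0.1.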

Cc1cc2nc3c(=O)[nH]c(=O)nc-3n(C[C@H](O)[C@H](O)[C@H](O)CO)c2cc1C [Riboflavine]
inactive: [1] 1.11 | [2] 1.07 | [3] 1 | [4] 0.991

Nc1c(CC(=O)O)cccc1C(=O)c1ccc(Br)cc1 [Bromfenac]
inactive: [1] 1.04 | [2] 1.04 | [3] 1.01 | [4] 0.999

CC(=O)N[C@H]1[C@H]([C@H](O)[C@H](O)CO)OC(C(=O)O)=C[C@@H]1NC(=N)N [Zanamivir]
inactive: [1] 1.06 | [2] 1.1 | [3] 1 | [4] 1.02

O=C(O)C[C@H](O)C[C@H](O)/C=C/c1c(C2CC2)nc2ccccc2c1-c1ccc(F)cc1 [Pitavastatin calcium]
inactive: [1] 0.983 | [2] 1 | [3] 1.01 | [4] 0.999

C=CCOc1ccc(CC(=O)O)cc1Cl [Alclofenac]
inactive: [1] 1.06 | [2] 1.12 | [3] 1 | [4] 0.959

Cc1ccc2c([nH]c(=O)c3c(=O)cc(C(=O)OCCC(C)C)oc32)c1C [Repirinast]
inactive: [1] 0.94 | [2] 0.943 | [3] 1.01 | [4] 0.924

CCOc1cc(N)c(Cl)cc1C(=O)NCC1CN(Cc2ccc(F)cc2)CCO1 (stereo not drawn) [Mosapride]
inactive: [1] 0.938 | [2] 0.981 | [3] 0.988 | [4] 0.722

COc1cc(Nc2c(C#N)cnc3cc(OCCCN4CCN(C)CC4)c(OC)cc23)c(Cl)cc1Cl [Bosutinib]
inactive: [1] 1 | [2] 0.947 | [3] 1 | [4] 0.98

O=C1c2cccc(O)c2C(=O)c2c(O)cccc21 [Danthron]
inactive: [1] 0.689 | [2] 0.525 | [3] 0.991 | [4] 0.369

Cc1ccc(O)c([C@H](CCN(C(C)C)C(C)C)c2ccccc2)c1 [Tolterodine tartrate]
inactive: [1] 1.01 | [2] 1.01 | [3] 1 | [4] 0.971

CN1CCN(C2Cc3ccccc3Sc3ccc(Cl)cc32)CC1 (stereo not drawn) [Octoclothepin maleate salt]
inactive: [1] 1.05 | [2] 1.05 | [3] 0.981 | [4] 0.929

CC(=O)Oc1c(C)cccc1C(=O)O [Cresopirine]
inactive: [1] 0.998 | [2] 0.986 | [3] 0.998 | [4] 0.986

C[C@]12CCC3=C4CCC(=O)C=C4CC[C@H]3[C@@H]1CC[C@@]2(O)CC#N [Dienogest]
inactive: [1] 1.03 | [2] 1.04 | [3] 1.02 | [4] 1.02

NC[C@H]1O[C@H](O[C@H]2[C@H](O)[C@@H](O[C@H]3O[C@H](CO)[C@@H](O)[C@H](N)[C@H]3O)[C@H](N)C[C@@H]2N)[C@H](N)[C@@H](O)[C@@H]1O [Kanamycin B]
inactive: [1] 1.1 | [2] 1.14 | [3] 0.947 | [4] 1.02

CCCCCNC(=N)N/N=C/c1c[nH]c2ccc(OC)cc12 [Tegaserod maleate]
inactive: [1] 0.999 | [2] 0.991 | [3] 0.994 | [4] 0.941

Cc1ccnc2c1NC(=O)c1cccnc1N2C1CC1 [Nevirapine]
inactive: [1] 0.995 | [2] 1.01 | [3] 1 | [4] 1

O=C(O)c1ccccc1Nc1cc(Cl)ccc1C(=O)O [Lobenzarit disodium]
inactive: [1] 0.992 | [2] 1.02 | [3] 1.02 | [4] 0.959

OCC(CO)N[C@H]1C[C@](O)(CO)[C@@H](O)[C@H](O)[C@H]1O [Voglibose]
inactive: [1] 1.04 | [2] 1.02 | [3] 0.977 | [4] 1.02

Nc1ccc(S(=O)(=O)Nc2ccc(Cl)nn2)cc1 [Sulfachloropyridazine]
inactive: [1] 1.03 | [2] 1.02 | [3] 0.965 | [4] 0.963

CN1CC(O)c2cc(N=NC(N)=O)c(O)cc21 (stereo not drawn) [Carbazochrome]
inactive: [1] 0.999 | [2] 1.01 | [3] 0.999 | [4] 0.952

COC(=O)[C@H](c1ccccc1Cl)N1CCc2sccc2C1 [Clopidogrel]
inactive: [1] 0.999 | [2] 0.996 | [3] 1 | [4] 0.914

COc1ccc(CN2CCN(C(c3ccc(F)cc3)c3ccc(F)cc3)CC2)c(OC)c1OC [Lomerizine dihydrochloride]
inactive: [1] 0.997 | [2] 0.986 | [3] 1.01 | [4] 0.978
